High-throughput results from PubChem BioAssay.
DT40 TDP1 CPT = DT40-hTDP1 cell growth loss with CPT; actives 12% (n = 420,000); Potency, µM (series often up to 46.2 µM), actives largely listed as inhibitors; chicken DT40 Tdp1-/-;hTDP1 cells + 20 nM CPT, ATP luminescence, 48 h; note: nearly all actives have a fitted effect of over 55% in size
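Chicken DT40 Tdp1-/- cells stably complemented with human TDP1 were seeded at 400 cells/well in medium containing 20 nM camptothecin, exposed to pin-transferred compounds, and grown at 37 °C for at least 48 hr. Viability was read as ATP luminescence.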
TDP1 cell noCPT = qHTS for Inhibitors of human tyrosyl-DNA phosphodiesterase 1 (TDP1): qHTS in cells in absence of CPT; DT40 Tdp1-/- hTDP1 cells, no CPT, ATP luminescence, 48 h; Potency, µM (series often up to 46.2 µM), hits mostly inhibitors; actives 15% (n = 420,000); AID 686978, 2013; note: nearly all actives have a fitted effect of over 55% in size
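No-CPT arm: Tdp1-/-;hTDP1 DT40 cells (400/well) plus compounds, incubated ≥48 hr at 37 °C. Readout CellTiter-Glo luminescence.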
MCF10A rerep = induces DNA re-replication in MCF 10a normal breast cells; MCF 10A DNA re-replication, Hoechst nuclear intensity, 48 h; Potency, µM (series often up to 46.1 µM), hits mostly activators; actives 2.9% (n = 350,000); AID 624296; note: nearly all actives have a fitted effect of over 50% in size
BCR signal inh = chronic active BCR signaling inhibition; ABC-DLBCL IkBa-CBG/CBR reporter, luminescence ratio, 4 h; Potency, µM (highest dose often 46.1 µM), hits mostly inhibitors; actives 0.05% (n = 340,000); AID 493014; active = well fitted inhibition curve with a large enough effect in the signal ratio, with a control signal flat, not every such curve was filed as active; inconclusive = small, poorly fitted or top-dose-only effect, or effect the other way, or a change in a side signal; the % refers to the signal ratio
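Cell line TMD8 (human ABC DLBCL), stably expressing tet-inducible CBG68-IkBa fusion and CBR; IMDM/0.5% FBS; cpd up to 46 uM; dox induction, 4 h, 37C/5% CO2; dual luminescence; green/red ratio; MG132 control.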
IL-1B inflam inh = inflammasome signaling inhibition, IL-1 beta readout; THP-1 LPS/ATP IL-1B secretion, AlphaLISA, 16 h; stronger effect = lower value; activity change, % at 57.5 µM; actives 4.7% (n = 360,000); in the data active = activity change below about -50%; inconclusive = mostly about -30% to -49%
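THP-1 cells pretreated 1 hr with compounds (up to 57.5 uM final), then stimulated with LPS (250 ng/mL final) plus ATP (1.25 mM final); secreted IL-1B measured by AlphaLISA after 16 hr, decreased signal indicating inhibition.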
SW480 rerep = inducers of DNA re-replication in SW480 colon cancer cells; SW480 DNA re-replication, Hoechst DNA content imaging, 48 h; actives 1.8% (n = 340,000); Potency, µM (series often up to 46.1 µM), usual class: activators; note: nearly all actives have a fitted effect of over 55% in size
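Per well, 250 cells were exposed to pinned compound for 48 hr. Nuclear DNA was visualised with Hoechst (40 min, 37 C) and total object intensity recorded by fluorescence scanning.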
Each line names hits and unclear results; the compound was inactive in the other large screens. In the library only some 19% were active in any assay of this set; here they are far more common. Unless noted, calls come from the whole dose curve; as a rule, active = well fitted curve in the direction sought with a large enough effect; inconclusive = small, poorly fitted or top-dose-only effect, or another doubt; inactive = no such curve, though single readings can be large; an effect the other way counts as inactive or inconclusive.

COc1ccccc1C(=O)Nc1ccc(C(=O)/C=C/c2cccs2)cc1	DT40 TDP1 CPT inconclusive, TDP1 cell noCPT 18.4µM, MCF10A rerep inconclusive, IL-1B inflam inh inconclusive, SW480 rerep inconclusive
Clc1ccccc1OCCSc1nnc(-c2cccs2)o1	none (no result: MCF10A rerep, BCR signal inh, IL-1B inflam inh, SW480 rerep)
O=C(CCn1c(=O)c2cccn2c2cccnc21)N1CCN(c2ccc(Cl)cc2)CC1	DT40 TDP1 CPT 10.3µM, TDP1 cell noCPT 13µM (no result: MCF10A rerep, BCR signal inh, IL-1B inflam inh, SW480 rerep)
CCNC(=S)NNc1ccccc1	DT40 TDP1 CPT 3.3µM, TDP1 cell noCPT 5.2µM, BCR signal inh inconclusive, IL-1B inflam inh -95
CCc1cc(C(=O)N(CCCOC)c2c(N)n(Cc3ccccc3)c(=O)[nH]c2=O)sc1C	none
C#CCn1c(S(=O)(=O)Cc2ccccc2Cl)nc(-c2ccccc2)c1-c1ccccc1	DT40 TDP1 CPT 18.4µM, TDP1 cell noCPT inconclusive, IL-1B inflam inh inconclusive
COc1ccc(-c2cc(C(=O)NCCc3ccc(OC)c(OC)c3)c3c(-c4ccc(F)cc4)[nH]nc3n2)cc1	BCR signal inh inconclusive (no result: MCF10A rerep, IL-1B inflam inh, SW480 rerep)
CCCSc1nc(C)c2cc(C)cc(C)c2n1	BCR signal inh inconclusive
COc1cccc(C2C(C(=O)c3ccc(C)o3)=C(O)C(=O)N2c2cc(C)on2)c1 (configuration not stated)	DT40 TDP1 CPT 23µM, TDP1 cell noCPT inconclusive, SW480 rerep inconclusive
O=C(COC(=O)c1cccc([N+](=O)[O-])c1)Nc1ncc(Br)s1	SW480 rerep inconclusive
Cc1nc(NC2CCCCC2)c2nnn(Cc3ccccc3Cl)c2n1	DT40 TDP1 CPT inconclusive, TDP1 cell noCPT inconclusive, MCF10A rerep inconclusive, SW480 rerep inconclusive
Cc1cc2ccccn2c1C(=O)c1ccc(S(=O)(=O)N(C)C)cc1	DT40 TDP1 CPT 18.4µM, TDP1 cell noCPT 23.1µM, IL-1B inflam inh inconclusive, SW480 rerep inconclusive
COC(=O)Cc1ccc(OC2(C)CCN(Cc3ccccc3OC(F)F)C2)cc1 (configuration not stated)	TDP1 cell noCPT inconclusive, IL-1B inflam inh -54 (no result: MCF10A rerep, BCR signal inh, SW480 rerep)
O=S(=O)(c1ccccc1)[C@@]1(c2ccc(Br)cc2)C[C@@H]2ON=C(c3ccccc3)[C@@H]2C1	DT40 TDP1 CPT inconclusive, TDP1 cell noCPT 11.6µM
COc1ccccc1N1CCN(C2CCCCC2NS(=O)(=O)c2ccccc2)CC1 (configuration not stated)	DT40 TDP1 CPT 20.6µM, TDP1 cell noCPT 16.4µM, MCF10A rerep inconclusive
COc1ccc(NS(=O)(=O)c2ccc(C(=O)N3CCCCCC3)cc2)cc1	DT40 TDP1 CPT 10µM, TDP1 cell noCPT 8.2µM, MCF10A rerep inconclusive, IL-1B inflam inh -52
O=C(NCc1ccco1)C1CCCN1C(=O)Nc1ccc(Br)cc1 (configuration not stated)	MCF10A rerep inconclusive
Cc1c(Cl)cccc1NC(=O)CCN1CCC(C(N)=O)CC1	none
CCN1CCN(S(=O)(=O)c2ccc(Cl)c(C(=O)N(C)Cc3ccc(Cl)cc3Cl)c2)CC1	DT40 TDP1 CPT inconclusive, TDP1 cell noCPT 23µM, MCF10A rerep inconclusive, SW480 rerep inconclusive
O=C1c2cccc3cccc(c23)C(=O)N1CCN1CCN(CC(O)COCc2ccc(Cl)cc2)CC1 (configuration not stated)	DT40 TDP1 CPT 8.2µM, TDP1 cell noCPT 15µM, MCF10A rerep inconclusive, IL-1B inflam inh inconclusive (no result: SW480 rerep)
CC(C)Cc1ccc(CN2CCCC(NC(=O)CCn3cnnn3)C2)cc1 (configuration not stated)	DT40 TDP1 CPT inconclusive, TDP1 cell noCPT inconclusive, MCF10A rerep inconclusive, IL-1B inflam inh -60
CC(C)(C)[C@H]1COC(=O)[C@@H](Cc2ccc(F)cc2)CC/C=C/C[C@@H](CC(=O)N[C@@H](CO)Cc2ccccc2)C(=O)N1	TDP1 cell noCPT 16µM, SW480 rerep inconclusive
Cc1ccc(NC(=O)CCn2cnc3onc(-c4ccc(F)cc4)c3c2=O)c(Br)c1	none (no result: MCF10A rerep, BCR signal inh, IL-1B inflam inh, SW480 rerep)
COc1ccc(CCNC(=O)CCc2cc(OC)c(OC)c(OC)c2)cc1OC	none
CC(=O)Oc1ccc(C(=O)Nc2cccc(NC(=O)c3ccco3)c2)cc1	MCF10A rerep 6.5µM, BCR signal inh inconclusive
O=c1c(Cc2ccc(Cl)cc2)c(O)ccn1Cc1cccs1	none
Cc1cc(C)cc(NC(=O)c2cccc(NC(=O)c3ccco3)c2)c1	DT40 TDP1 CPT inconclusive, TDP1 cell noCPT 29µM (no result: BCR signal inh)
CCC(=O)OCC(=O)Nc1ccc(OC)cc1[N+](=O)[O-]	none
CC(=O)n1cc([C@H]2C=C(C(=O)NCc3ccccc3)O[C@@H](OCCCCO)C2)c2ccccc21	DT40 TDP1 CPT inconclusive, TDP1 cell noCPT inconclusive, MCF10A rerep inconclusive, SW480 rerep inconclusive
COc1ccc(C(=O)NCc2ccc3c(c2)CCN3C(=O)c2ccc(C)cc2)cc1	DT40 TDP1 CPT inconclusive, TDP1 cell noCPT inconclusive (no result: MCF10A rerep, IL-1B inflam inh, SW480 rerep)
Cc1ccc(C)c(NC(=S)NNc2ccc(F)cc2F)c1	DT40 TDP1 CPT inconclusive, TDP1 cell noCPT inconclusive, MCF10A rerep inconclusive, BCR signal inh inconclusive, IL-1B inflam inh -100
